In assay [1] the test system is Plasmodium falciparum Sir2 (PF13_0152, Sir2A). The assay can be described thus: pfSir2 binders on small-molecule microarrays, primary screen, biochemical, small-molecule microarray, 635 nm fluorescence (AID 1098).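 Further: score merges spot fluorescence intensity with its signal-to-noise ratio.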 The note with it: small-molecule microarray binding, fluorescence 635 nm; higher = more signal.
The nature of assay [2]: small-molecule microarray binders of probe aDKK1, primary screen, biochemical, biotinylated probe, 635/667 nm fluorescence (AID 1099).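 Further: score merges 667nm spot fluorescence with signal to noise across triplicate slides; reference of the scale not given here.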 The following applies: higher = more signal.
The nature of assay [3]: small-molecule microarray binders of probe aCHRDL2, primary screen, biochemical, biotinylated probe, 635/667 nm fluorescence (AID 1100). The following applies: higher = more signal.
Assay [4] in a line: splicing luciferase reporter signal modulators, primary screen, spliceosome inhibition project, cell-based, HEK293, splice +/- reporter (AID 1101).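 Further: HEK293 cells carrying a splicing-competent luciferase reporter gene; test concentration not given here.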 The note with it: luminescence, 24 h, higher = more signal, called active from +8 up or from −8 down. (In general: In a reporter assay the amount or activity of a reporter protein is the signal.)
Assay [5] addresses Fibroblast growth factor 10 (Homo sapiens) (UniProt O15520). The assay can be described thus: FGF10 binders on small-molecule microarrays, primary screen, biochemical, small-molecule microarray, 635 nm fluorescence (AID 1102). The following applies: FGF10 binding, fluorescence 635 nm, higher = more signal.
The test system of assay [6] is glycogen synthase kinase-3 (GSK3A per assay name; protocol says GSK3B). The assay can be described thus: GSK3 binders on small-molecule microarrays, primary screen, biochemical, small-molecule microarray, 635 nm fluorescence, GSK3A (AID 1103). Further: the record names both GSK3A and GSK3B. The note with it: small-molecule microarray binding, fluorescence 635 nm; higher = more signal.
Assay [7] has as its target Epidermal growth factor receptor (Homo sapiens) (UniProt P00533). The assay can be described thus: EGFR binders on small-molecule microarrays, primary screen, biochemical, small-molecule microarray, 635 nm fluorescence (AID 1104).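 Further: score merges 667 nm emission intensity with spot signal to noise over triplicate slides.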 The following applies: EGFR binding, higher = more signal.
For assay [8], the target named is Follistatin-related protein 3 (Homo sapiens) (UniProt O95633). The assay can be described thus: FSTL3 binders on small-molecule microarrays, primary screen, biochemical, small-molecule microarray, 635 nm fluorescence (AID 1105).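 Further: score merges emission near 667 nm and signal to noise per printed spot across three slides.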 The following applies: FSTL3 binding, higher = more signal.
Follistatin-related protein 3 (Homo sapiens), sequence (O95633 whole entry, looked up): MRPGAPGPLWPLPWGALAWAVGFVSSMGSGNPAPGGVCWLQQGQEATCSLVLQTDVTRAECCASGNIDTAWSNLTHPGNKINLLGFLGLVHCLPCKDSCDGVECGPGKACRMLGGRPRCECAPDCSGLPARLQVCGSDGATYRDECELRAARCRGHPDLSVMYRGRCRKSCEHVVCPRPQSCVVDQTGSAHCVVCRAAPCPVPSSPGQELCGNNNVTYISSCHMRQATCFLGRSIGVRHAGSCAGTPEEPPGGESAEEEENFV
Assay [9] has as its target Dickkopf-related protein 1 (Homo sapiens) (UniProt O94907). The assay can be described thus: DKK1 binders on small-molecule microarrays, primary screen, biochemical, small-molecule microarray, 635 nm fluorescence scan (AID 1106).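 Further: score merges emission near 667 nm with signal to noise over three replicate slides.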 The following applies: DKK1 binding, higher = more signal.
Assay [10] relates to Inhibin beta A chain (activin A). The assay is described as follows: INHBA (activin A) binders on microarrays, primary screen, biochemical, small-molecule microarray, 635 nm fluorescence scan (AID 1107).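 Further: mouse activin A protein probed at 4.33 µg/mL on printed slides; score merges bound-protein fluorescence near 667 nm with spot signal-to-noise.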 The following applies: small-molecule microarray binding, higher = more signal.

Results on 16 compounds are retold here after PubChem BioAssay.

Calls of active or inactive are those of the source.

Epidermal growth factor receptor (Homo sapiens), sequence (P00533 whole entry, looked up): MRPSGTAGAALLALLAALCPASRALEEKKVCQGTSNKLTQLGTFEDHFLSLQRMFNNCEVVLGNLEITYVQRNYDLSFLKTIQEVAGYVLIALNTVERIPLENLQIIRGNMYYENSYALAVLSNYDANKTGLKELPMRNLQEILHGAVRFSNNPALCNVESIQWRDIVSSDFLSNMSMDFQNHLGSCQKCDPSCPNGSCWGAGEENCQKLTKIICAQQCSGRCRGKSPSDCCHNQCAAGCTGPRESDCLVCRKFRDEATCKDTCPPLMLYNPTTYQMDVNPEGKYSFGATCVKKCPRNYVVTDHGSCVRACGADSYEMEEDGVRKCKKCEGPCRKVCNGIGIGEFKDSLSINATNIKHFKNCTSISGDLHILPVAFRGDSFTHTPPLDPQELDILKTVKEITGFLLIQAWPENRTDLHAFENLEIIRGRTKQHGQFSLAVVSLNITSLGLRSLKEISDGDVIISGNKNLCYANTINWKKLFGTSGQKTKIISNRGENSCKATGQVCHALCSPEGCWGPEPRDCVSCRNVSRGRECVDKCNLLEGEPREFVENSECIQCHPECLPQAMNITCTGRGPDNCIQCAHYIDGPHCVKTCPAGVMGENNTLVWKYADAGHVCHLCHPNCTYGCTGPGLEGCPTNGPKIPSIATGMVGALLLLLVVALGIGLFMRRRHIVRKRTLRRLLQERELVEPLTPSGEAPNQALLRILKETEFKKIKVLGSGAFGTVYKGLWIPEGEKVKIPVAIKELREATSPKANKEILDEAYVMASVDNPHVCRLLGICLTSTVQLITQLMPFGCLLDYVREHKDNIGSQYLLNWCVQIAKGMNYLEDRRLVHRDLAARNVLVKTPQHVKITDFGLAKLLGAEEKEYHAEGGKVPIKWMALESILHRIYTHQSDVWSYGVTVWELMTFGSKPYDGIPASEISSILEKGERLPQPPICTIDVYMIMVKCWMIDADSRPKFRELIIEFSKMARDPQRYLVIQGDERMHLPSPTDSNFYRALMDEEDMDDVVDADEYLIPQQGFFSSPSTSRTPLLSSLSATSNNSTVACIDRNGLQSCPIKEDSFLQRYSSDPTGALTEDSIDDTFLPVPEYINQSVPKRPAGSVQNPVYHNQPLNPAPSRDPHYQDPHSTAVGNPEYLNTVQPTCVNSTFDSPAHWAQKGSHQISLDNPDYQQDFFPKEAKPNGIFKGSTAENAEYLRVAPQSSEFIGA
Dickkopf-related protein 1 (Homo sapiens), sequence (O94907 whole entry, looked up): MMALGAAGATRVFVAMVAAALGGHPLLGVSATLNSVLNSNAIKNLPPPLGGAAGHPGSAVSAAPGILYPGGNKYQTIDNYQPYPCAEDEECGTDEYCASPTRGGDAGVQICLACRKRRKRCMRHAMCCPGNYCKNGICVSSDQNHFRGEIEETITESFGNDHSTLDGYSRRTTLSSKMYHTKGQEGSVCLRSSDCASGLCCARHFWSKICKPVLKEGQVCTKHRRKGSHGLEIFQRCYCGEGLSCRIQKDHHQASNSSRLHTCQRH
Fibroblast growth factor 10 (Homo sapiens), sequence (O15520 whole entry, looked up): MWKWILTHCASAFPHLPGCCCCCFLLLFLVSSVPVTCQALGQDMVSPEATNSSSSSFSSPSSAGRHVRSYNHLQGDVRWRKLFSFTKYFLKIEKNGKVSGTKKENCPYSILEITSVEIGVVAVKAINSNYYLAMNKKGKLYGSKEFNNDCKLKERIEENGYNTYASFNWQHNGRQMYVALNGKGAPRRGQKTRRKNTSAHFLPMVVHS

Regarding `CC(C)[Si](C#CCCCC#N)(O[C@H](c1ccccc1)c1cn(Cc2ccccc2)nn1)C(C)C`, the composite z-score in assay [1] was 0.562; in assay [2], -0.17; in [3], -0.65; in assay [5], 1.01; in assay [6], 1.15; in [7] it was 0.494. In addition, the composite z-score was 1.21 in assay [8], 0.869 in assay [9] and 0.105 in [10]. The z-score in assay [4] was -1.08 (inactive).
As to `CCCCC(CC)C(O)C1C=CC2C(=O)N(c3ccccc3)C(=O)C2N1Nc1ccccc1F` (stereo not given), the composite z-score in assay [1] is 1.02; in assay [2] it was 0.36; in [3], 0.852; in [5] it was 0.944; in [6], 1.23; in assay [7] it was -0.187. For the same compound, the figures for the composite z-score in [8], in assay [9] and in assay [10] were 0.517, -0.505 and 0.744, respectively. Moreover, in assay [4], the z-score was -0.561 (inactive).
As for `CCOC(=O)C1=C[C@@H](c2ccccc2)N(S(=O)(=O)c2ccc(C)cc2)[C@H]1c1ccc(OC)cc1`, the composite z-score in assay [1] was 0.979; in assay [2], 1.16; in assay [3], 1.05; in [5] it was 0.957; in assay [6], 0.938; in assay [7], 0.561. Moreover, the composite z-score was 0.652 in assay [8], 0.0786 in assay [9] and 1.25 in [10]. Also, in assay [4], the z-score was -0.71 (inactive).
Consider `COc1cc(NN2C(C(O)c3cc(OC)c(OC)c(OC)c3)C=CC3C(=O)N(C)C(=O)C32)cc(OC)c1OC` (stereo not given), for which the composite z-score came to 1.03 in [1]; 0.171 in assay [2]; 0.318 in assay [3]; 0.691 in assay [5]; 0.984 in assay [6]; 0.347 in assay [7]. Besides, the composite z-score in [8] was 0.34; in [9], -0.289; in [10], 0.93. Further, the z-score in [4] is 0.255 (inactive).
On to `CCCCC(CC)C(O)C1C=CC2C(=O)N(C)C(=O)C2N1Nc1ccccc1` (stereo not given), for which the composite z-score was 0.579 in assay [1]; 0.559 in assay [2]; 0.0302 in assay [3]; 0.304 in assay [5]; 0.598 in [6]; -0.248 in assay [7]. Further, the figures for the composite z-score in assay [8], in assay [9] and in assay [10] were 0.192, -0.0617 and 0.864, respectively. Further, the z-score in assay [4] was 1.48 (inactive).
On to `COc1ccc([Si](C)(C)[C@H]2[C@H](CC(=O)N3CCC[C@H]3CO)O[C@@]3(C(=O)N(Cc4ccc(N5CCOC5=O)cc4)c4ccccc43)[C@@H]2C)cc1`, for which the composite z-score in assay [1] is 1.08; in [2], -0.214; in assay [3], -0.246; in [5], 1.22; in assay [6], 1.14; in assay [7] it was 0.737. Further, the composite z-score in assay [8] was 1.06; in assay [9], 0.672; in [10], 0.378. For the same compound, the z-score in [4] was 0.467 (inactive).
For the compound `CCCC1(C(=O)OC)C=C2C(=C(C)C(=O)C2C)CN1` (stereo not given), the composite z-score was -0.79 in [1]; 0.719 in [2]; 0.974 in assay [3]; 0.168 in assay [5]; -0.636 in assay [6]; 0.0023 in assay [7]. In addition, the figures for the composite z-score in assay [8], in [9] and in assay [10] were -0.105, -0.238 and 1.57, respectively. The z-score in [4] is 0.888 (inactive).
Turning to `COC(=O)[C@]1(CCS(=O)(=O)c2ccccc2)N=C(c2ccc(OCCCO)cc2)O[C@@H]1c1ccccc1N=[N+]=[N-]`, the composite z-score worked out at 1.62 in assay [1]; 0.99 in assay [2]; 1.12 in assay [3]; 1.3 in [5]; 1.3 in assay [6]; 0.416 in [7]. Further, the composite z-score in [8] was 1.2; in assay [9], 0.666; in assay [10], 0.199. For the same compound, in [4], the z-score was -0.571 (inactive).
On to `CCN(CC)c1ccc(N2CC=CC34O[C@@H]5/C=C\CCCOC(=O)C5[C@H]3C(=O)N(C(C)CO)[C@@H]4C2=O)cc1` (stereo not given in full), for which the composite z-score in [1] is 1.03; in assay [2], -0.213; in assay [3], -0.445; in [5], -0.184; in assay [6], -0.208; in assay [7], -0.243. Besides, the composite z-score is -0.232 in [8], 0.512 in assay [9] and 1.03 in assay [10]. In addition, in [4], the z-score is -0.0084 (inactive).
Turning to `CCCN1C(=O)[C@@]2(Cc3ccccc31)N=C(c1ccc(OCCCO)cc1)O[C@H]2c1ccccc1`, the composite z-score in assay [1] was 1.48; in assay [2], 0.402; in assay [3], 0.949; in assay [5] it was 0.988; in assay [6], 1.23; in [7], -0.286. The composite z-score in assay [8] was found to be 0.191; in assay [9], 0.335; in assay [10] it was 0.873. For the same compound, in [4], the z-score was -1.46 (inactive).
With `CN(C)C(=O)[C@]1(Cc2ccccc2CN=[N+]=[N-])N=C(c2ccc(OCCCO)cc2)O[C@@H]1c1ccccc1`, the composite z-score in assay [1] is 1.19; in [2], 0.161; in assay [3] it was 0.821; in assay [5] it was 0.647; in [6], 0.497; in [7], -0.19. In addition, the composite z-score in assay [8] is -0.202; in [9] it was -0.147; in assay [10], 1.29. The z-score in assay [4] was -1.45 (inactive).
Turning to `CC1=C2[C@@H](CCc3ccccc3)OB(O)C[C@@H]2[C@@H]2C(=O)N(Cc3ccccc3)C(=O)[C@@H]2C1`, the composite z-score in [1] is 0.294; in assay [2], -0.155; in [3], -0.395; in assay [5], 0.631; in [6], 0.717; in [7], 0.427. For the same compound, the composite z-score turned out to be 0.746 in assay [8], 0.405 in [9] and 0.654 in assay [10]. The z-score in assay [4] is 0.81 (inactive).
For `CCCC[C@@H]1C[C@H]1[C@@H](NC(=O)c1cccs1)c1ccccc1C(F)(F)F`, the composite z-score is 0.67 in assay [1]; 0.445 in [2]; 0.49 in [3]; -0.0251 in assay [5]; 1.23 in [6]; -0.531 in assay [7]. The composite z-score in [8] is -0.697; in [9], -0.291; in [10] it was 0.978. Also, the z-score in assay [4] was -0.701 (inactive).
On to `COC(=O)[C@@]1(Cc2ccc(OC)cc2)[C@H]2c3cc(C(=O)N(C)C)n(Cc4ccc(C)o4)c3C[C@H]2CN1C(=O)c1ccccc1`, for which the composite z-score in assay [1] is 1.34; in [2], 0.766; in assay [3] it was 0.923; in assay [5] it was 0.251; in assay [6], 1.18; in assay [7] it was -0.102. For the same compound, the results for the composite z-score in [8], in assay [9] and in assay [10] were 0.514, -0.716 and 0.861, respectively. Besides, in [4], the z-score is 4.83 (inactive).
Consider `COCCOC(=O)N1C(=O)[C@@]2(c3ccccc31)[C@H](c1ccc(O)cc1)N1[C@H](c3ccccc3)[C@H](c3ccccc3)OC(=O)[C@H]1[C@@H]2C(=O)N1CCN(c2ncccn2)CC1`, for which the composite z-score worked out at 1.45 in assay [1]; 0.0484 in assay [2]; 0.419 in assay [3]; 1.04 in assay [5]; 1.11 in assay [6]; 0.194 in assay [7]. The composite z-score in [8] worked out at 0.466; in [9], 0.259; in assay [10] it was 0.922. Moreover, the z-score in assay [4] is -0.225 (inactive).
For `CC(C)N1C(=O)C[C@@](C(=O)O)(c2ccc([N+](=O)[O-])cc2)[C@H]1c1ccc(CO)cc1`, the composite z-score in assay [1] was 1.08; in [2] it was 0.744; in assay [3] it was 1.11; in assay [5], -0.443; in assay [6] it was -0.381; in assay [7] it was -1.12. The composite z-score in [8] is -0.633; in assay [9], -0.803; in assay [10] it was 0.593. For the same compound, in assay [4], the z-score was -0.186 (inactive).
